Screening results deposited in PubChem BioAssay by National Center for Advancing Translational Sciences (NCATS).
Giardia killer – Small Molecules that selectively kill Giardia lamblia: qHTS; activity change, % at 7.66 µM, hits read low; actives 0.15% (n = 340,000); AID 540267, 2011; Giardia lamblia trophozoite viability; in the data active means activity change below about -80%; inconclusive means between about -30% and that limit;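 further: parasites exposed to compound for two days anaerobically before the ATP read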
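Compounds were tested on trophozoites seeded at 100 cells/well and held 48 hrs at 37 deg C anaerobically. An ATP-based luminescent kit measured the remaining live cells.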
Coupling enz – qHTS Assay for Inhibitors of Fructose-1,6-bisphosphate Aldolase from Giardia Lamblia: Coupling assay counterscreen. actives 0.67% (n = 290,000). coupling enzyme system counterscreen, AmpLite Red fluorescence. activity change, negative = inhibition, % at 58.2 µM, hits read low. AID 2472, 2010; in the data active means activity change below about -30%
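Coupling enzymes only (glyceraldehyde-3-phosphate) + compound, at 57.5 uM final, 10 min RT; add substrate/coupling/AmpLite Red mix, 20 min RT; fluorescence ex 525/em 598 nm. Actives flag coupling-system interference.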
KCNH2 3.1 inh – qHTS for Inhibitors of KCHN2 3.1: Mutant qHTS; Potassium voltage-gated channel subfamily H member 2, brain isoform KCNH2 3.1 (human); U2OS KCNH2 3.1, thallium flux FluxOr; hits give low values; activity change, % (tested at about 1.8 µM); actives 0.95% (n = 340,000);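 active means maximum activity change below -70%; inconclusive means maximum activity change from -70% to -50%; inactive means maximum activity change above -50%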;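 further: thallium influx rate constant from kinetic fluorescence after stimulation buffer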
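FluxOr-based Tl+ influx in U2OS cells transduced with KCNH2 3.1 virus; rate constants normalized to DMSO controls.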
KCNH2 WT inh – qHTS for Inhibitors of KCHN2 3.1: Wildtype qHTS; Voltage-gated inwardly rectifying potassium channel KCNH2 (Homo sapiens), Q12809; U2OS, BacMam KCNH2, thallium flux FluxOr; hits give low values; activity change, % at 1.84 µM; actives 0.37% (n = 340,000);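 active means maximum activity change below -70%; inconclusive means maximum activity change between -70% and -50%; inactive means maximum activity change above -50%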
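U2OS cells were transduced with wild-type KCNH2 virus (2.03 x 10^8 / mL) for 4 h at room temperature, then cultured overnight at 37 C. Thallium flux was read with FluxOr dye. Rate constants were normalized to DMSO controls.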
USP1-UAF1 inh – Inhibitors of USP1/UAF1: Primary Screen. Potency, µM (doses to about 57.1 µM), inactives show at the top dose activity change, negative = inhibition, hits mostly inhibitors. Ubiquitin carboxyl-terminal hydrolase 1 (Homo sapiens), O94782. actives 0.23% (n = 390,000). recombinant USP1/UAF1, Ub-Rhodamine cleavage fluorescence; active means well fitted inhibition curve with a large enough effect; inconclusive means small, poorly fitted or top-dose-only effect; inactive means no such curve, though single readings can be large or run the other way; further: potency means the concentration at half of the fitted maximal effect; nearly all actives have a fitted effect of over 60% in size
Target sequence (O94782 whole entry, looked up): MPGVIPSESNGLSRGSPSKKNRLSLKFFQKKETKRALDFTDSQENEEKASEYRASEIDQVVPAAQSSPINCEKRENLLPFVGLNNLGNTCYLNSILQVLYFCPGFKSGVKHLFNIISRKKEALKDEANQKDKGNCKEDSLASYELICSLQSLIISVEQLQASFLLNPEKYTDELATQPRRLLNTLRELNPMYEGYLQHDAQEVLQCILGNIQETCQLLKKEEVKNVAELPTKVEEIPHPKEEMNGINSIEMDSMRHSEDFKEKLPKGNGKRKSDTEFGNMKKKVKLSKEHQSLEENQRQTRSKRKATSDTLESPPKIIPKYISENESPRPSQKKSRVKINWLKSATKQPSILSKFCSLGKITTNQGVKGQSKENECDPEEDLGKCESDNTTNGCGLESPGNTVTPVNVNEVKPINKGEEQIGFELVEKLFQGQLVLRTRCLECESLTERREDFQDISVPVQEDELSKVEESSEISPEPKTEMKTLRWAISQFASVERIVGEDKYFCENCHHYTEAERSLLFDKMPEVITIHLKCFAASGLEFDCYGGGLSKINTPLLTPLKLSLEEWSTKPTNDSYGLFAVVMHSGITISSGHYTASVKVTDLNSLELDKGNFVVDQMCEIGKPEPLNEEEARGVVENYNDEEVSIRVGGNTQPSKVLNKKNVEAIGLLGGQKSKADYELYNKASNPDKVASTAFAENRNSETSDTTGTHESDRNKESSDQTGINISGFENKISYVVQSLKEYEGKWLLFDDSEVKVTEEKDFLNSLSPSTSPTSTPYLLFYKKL
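USP1/UAF1 complex at 1 nM was preincubated with compound for 15 min at room temperature, then Ub-Rho substrate (150nM final) was added. Fluorescence (480/540 nm) was read kinetically, 6 reads every 60 seconds.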
* marks the source's active call; other numbers are inactive results. A selection: hits, their analogues and other compounds. The true share with any hit is near 1.7%. On the % scale 0 is the no-effect control and ±100 the full control effect.

CCOC(=O)C1(Cc2ccccc2)CCN(C2Cc3ccccc3C2)CC1 was read as Giardia killer 4, Coupling enz 1, KCNH2 3.1 inh -86*, KCNH2 WT inh -3 and USP1-UAF1 inh -8%.
Cc1cc(NC(=O)c2cnn(-c3ccccc3)c2-n2cccc2)ccc1Br was read as USP1-UAF1 inh 2%.
For Cc1ccc(Cn2cc(C(=O)c3ccc(F)cc3)c(=O)c3cc4c(cc32)OCO4)cc1 the results were USP1-UAF1 inh 5%.
CC1CCCCN1C(=S)Nc1ccc(S(=O)(=O)N2CCCCC2)cc1 (configuration not stated) was read as KCNH2 3.1 inh 4, KCNH2 WT inh -1 and USP1-UAF1 inh -5%.
`Cc1[nH]c2ccc3ncccc3c2c1C` gave Giardia killer 10, Coupling enz -39*, KCNH2 3.1 inh -6, KCNH2 WT inh 1 and USP1-UAF1 inh -13%.
COC(=O)C1=C(C)N(c2ccccc2)/C(=C/c2ccco2)C1=O was read as Giardia killer 10, Coupling enz -4, KCNH2 3.1 inh -73*, KCNH2 WT inh -3 and USP1-UAF1 inh -25%.
For Cc1ccc(-c2nc(-c3cc4cccc(OCc5ccccc5F)c4oc3=O)no2)cc1 the results were USP1-UAF1 inh -13%.
`C[C@@H]1ON(C)[C@H]2C[C@H]3c4[nH]c5ccc(-c6ccc7c(c6)OCO7)cc5c4CCN3C[C@@H]12` gave KCNH2 3.1 inh -24, KCNH2 WT inh 2 and USP1-UAF1 inh -21%.
Screening Nc1ccc2oc(CCc3ccccc3)nc2c1 returned Giardia killer -5, Coupling enz -35*, KCNH2 3.1 inh -45, KCNH2 WT inh -15 and USP1-UAF1 inh -19%.
For O=C1CC(c2ccc(O)cc2)Oc2cc(O)cc(O)c21 (configuration not stated) the results were Giardia killer 11, Coupling enz 6, KCNH2 3.1 inh 24, KCNH2 WT inh -1 and USP1-UAF1 inh -8%.
Screening CCOC(=O)c1c(C)oc(NC(=O)COc2ccc(Cl)cc2C)c1C#N returned Giardia killer -3, Coupling enz 0, KCNH2 3.1 inh -75*, KCNH2 WT inh -2 and USP1-UAF1 inh -24%.
For COc1ccc(C2=NC(c3ccc(Cl)cc3)C(c3ccc(Cl)cc3)N2C(=O)N2CCNC(=O)C2)c(OC(C)C)c1 (configuration not stated) the results were Coupling enz -2.
COc1cc(C(=O)NCC(c2cccnc2)N2CCc3ccccc32)cc(OC)c1OC (configuration not stated) was read as USP1-UAF1 inh 10%.
`C=CCC(O)(C#Cc1ccccc1)c1ccccc1` (configuration not stated) gave Coupling enz 9.
Screening COc1ccc(CNCC(O)(c2ccccc2)c2ccc(F)cc2)cc1 (configuration not stated) returned Giardia killer 13, Coupling enz 1, KCNH2 3.1 inh -75*, KCNH2 WT inh 11 and USP1-UAF1 inh -7%.
Screening O=S(=O)(c1cccs1)N1CCN(c2nc(-c3cccs3)nc3ccccc23)CC1 returned Giardia killer 3.
`Cc1nn(C(=O)N2CCOCC2)c(C)c1CN1C(=O)c2ccccc2C1=O` gave Giardia killer -2, KCNH2 3.1 inh 5, KCNH2 WT inh 0 and USP1-UAF1 inh -2%.
`COc1cccc(CNc2ccc(N3CCCCC3)cc2)c1OC` gave Giardia killer 11, Coupling enz -34*, KCNH2 3.1 inh 36, KCNH2 WT inh 1 and USP1-UAF1 inh inconclusive.
`COc1ccc(N2CCN(c3cc(C)c4ccc(C)cc4n3)CC2)cc1` gave Giardia killer 3, Coupling enz -4, KCNH2 3.1 inh -102*, KCNH2 WT inh -74* and USP1-UAF1 inh -58%.
